# Laboratory results from PMC11006913.
# Key:
# Assay in all cases: PBM; 200 nM protein, PBS
# Conditions in all cases: dsDNA, one strand shown
# HOXA7 [1] = target: HOXA7 (Homo sapiens, UniProt P31268 116-202)
# PRRX1 [2] = target: PRRX1 (Homo sapiens, UniProt P54821 80-166, F113S)
# HOXB6 [3] = target: HOXB6 (Homo sapiens, UniProt P17509 132-218, K202E)
# ALX1 [4] = target: ALX1 (Homo sapiens, UniProt Q15699 118-204, L144V)
# ALX3 [5] = target: ALX3 (Homo sapiens, UniProt O95076 139-225, N203Q)
# ALX3 (Homo sapiens, UniProt O95076 139-225, N203Q), sequence (O95076 139-225 N203Q): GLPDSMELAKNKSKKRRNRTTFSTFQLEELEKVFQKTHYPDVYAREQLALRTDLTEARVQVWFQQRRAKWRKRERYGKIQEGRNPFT
# ALX1 [6] = target: ALX1 (Homo sapiens, UniProt Q15699 118-204, L144R)
# ALX1 (Homo sapiens, UniProt Q15699 118-204, L144R), sequence (Q15699 118-204 L144R): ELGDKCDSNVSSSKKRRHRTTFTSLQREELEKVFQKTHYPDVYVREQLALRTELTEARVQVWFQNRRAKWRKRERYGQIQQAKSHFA
# HOXC10 = HOXC10 (Homo sapiens, UniProt Q9NYD6 254-340, K271E)
# HOXC10, sequence (Q9NYD6 254-340 K271E): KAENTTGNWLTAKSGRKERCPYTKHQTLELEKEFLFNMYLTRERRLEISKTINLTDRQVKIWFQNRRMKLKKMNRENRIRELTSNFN
# ALX3 [7] = target: ALX3 (Homo sapiens, UniProt O95076 139-225)
# ALX3 (Homo sapiens, UniProt O95076 139-225), sequence (O95076 139-225): as the sequence (O95076 139-225 N203Q) above, with Q65N counted along it
# PROP1 [8] = target: PROP1 (Homo sapiens, UniProt O75360 56-141)
# PROP1 (Homo sapiens, UniProt O75360 56-141), sequence (O75360 56-141): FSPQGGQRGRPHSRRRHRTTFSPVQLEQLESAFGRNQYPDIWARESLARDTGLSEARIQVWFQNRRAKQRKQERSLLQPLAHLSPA
# PROP1 [9] = target: PROP1 (Homo sapiens, UniProt O75360 56-141, R99H)
# PROP1 (Homo sapiens, UniProt O75360 56-141, R99H), sequence (O75360 56-141 R99H): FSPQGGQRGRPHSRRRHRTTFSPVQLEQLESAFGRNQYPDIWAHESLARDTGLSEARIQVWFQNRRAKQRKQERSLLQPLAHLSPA
# ALX3 [10] = target: ALX3 (Homo sapiens, UniProt O95076 139-225, L168Q)
# ALX3 (Homo sapiens, UniProt O95076 139-225, L168Q), sequence (O95076 139-225 L168Q): as the sequence (O95076 139-225 N203Q) above, with L30Q, Q65N counted along it
# ALX3 [11] = target: ALX3 (Homo sapiens, UniProt O95076 139-225, L168V)
# ALX3 (Homo sapiens, UniProt O95076 139-225, L168V), sequence (O95076 139-225 L168V): as the sequence (O95076 139-225 N203Q) above, with L30V, Q65N counted along it
# PROP1 [12] = target: PROP1 (Homo sapiens, UniProt O75360 56-141, F88S)
# PROP1 (Homo sapiens, UniProt O75360 56-141, F88S), sequence (O75360 56-141 F88S): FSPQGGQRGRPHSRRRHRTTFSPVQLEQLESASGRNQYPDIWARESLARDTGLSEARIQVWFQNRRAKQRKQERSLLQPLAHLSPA
# HOXA7 [13] = target: HOXA7 (Homo sapiens, UniProt P31268 116-202, W177C)
# HOXA7 (Homo sapiens, UniProt P31268 116-202, W177C), sequence (P31268 116-202 W177C): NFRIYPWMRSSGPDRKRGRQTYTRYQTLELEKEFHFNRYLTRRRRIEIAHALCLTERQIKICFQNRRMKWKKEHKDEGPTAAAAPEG
# ALX1 [14] = target: ALX1 (Homo sapiens, UniProt Q15699 118-204)
# ALX1 (Homo sapiens, UniProt Q15699 118-204), sequence (Q15699 118-204): as the sequence (Q15699 118-204 L144R) above, with R27L counted along it
# ALX3 [15] = target: ALX3 (Homo sapiens, UniProt O95076 139-225, N203S)
# ALX3 (Homo sapiens, UniProt O95076 139-225, N203S), sequence (O95076 139-225 N203S): as the sequence (O95076 139-225 N203Q) above, with Q65S counted along it
# PRRX1 [16] = target: PRRX1 (Homo sapiens, UniProt P54821 80-166)
# PRRX1 (Homo sapiens, UniProt P54821 80-166), sequence (P54821 80-166): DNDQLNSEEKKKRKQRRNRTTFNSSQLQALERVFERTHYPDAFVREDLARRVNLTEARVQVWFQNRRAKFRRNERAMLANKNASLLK
# HOXB6 [17] = target: HOXB6 (Homo sapiens, UniProt P17509 132-218)
# HOXB6 (Homo sapiens, UniProt P17509 132-218), sequence (P17509 132-218): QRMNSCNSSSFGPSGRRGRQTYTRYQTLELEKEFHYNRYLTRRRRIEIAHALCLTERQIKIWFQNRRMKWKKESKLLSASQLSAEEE
# NKX2-5 [18] = target: NKX2-5 (Homo sapiens, UniProt P52952 125-210, R139K)
# NKX2-5 (Homo sapiens, UniProt P52952 125-210, R139K), sequence (P52952 125-210 R139K): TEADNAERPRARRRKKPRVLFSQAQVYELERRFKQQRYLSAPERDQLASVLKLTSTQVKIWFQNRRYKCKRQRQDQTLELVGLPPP
# NKX2-5 [19] = target: NKX2-5 (Homo sapiens, UniProt P52952 125-210)
# NKX2-5 (Homo sapiens, UniProt P52952 125-210), sequence (P52952 125-210): as the sequence (P52952 125-210 R139K) above, with K15R counted along it
# HOXB6 (Homo sapiens, UniProt P17509 132-218, K202E), sequence (P17509 132-218 K202E): as the sequence (P17509 132-218) above, with K71E counted along it
# ALX1 (Homo sapiens, UniProt Q15699 118-204, L144V), sequence (Q15699 118-204 L144V): as the sequence (Q15699 118-204 L144R) above, with R27V counted along it
# PRRX1 (Homo sapiens, UniProt P54821 80-166, F113S), sequence (P54821 80-166 F113S): as the sequence (P54821 80-166) above, with F34S counted along it
# HOXA7 (Homo sapiens, UniProt P31268 116-202), sequence (P31268 116-202): as the sequence (P31268 116-202 W177C) above, with C62W counted along it
Sequence,binding signal (HOXA7 [1]),binding signal (PRRX1 [2]),binding signal (HOXB6 [3]),binding signal (ALX1 [4]),binding signal (ALX3 [5]),binding signal (ALX1 [6]),binding signal (HOXC10),binding signal (ALX3 [7]),binding signal (PROP1 [8]),binding signal (PROP1 [9]),binding signal (ALX3 [10]),binding signal (ALX3 [11]),binding signal (PROP1 [12]),binding signal (HOXA7 [13]),binding signal (ALX1 [14]),binding signal (ALX3 [15]),binding signal (PRRX1 [16]),binding signal (HOXB6 [17]),binding signal (NKX2-5 [18]),binding signal (NKX2-5 [19])
GTTAATTA,"12.2 upbm affinity estimate (log intensity, higher = more binding, comparable within an allelic series)","12 upbm affinity estimate (log intensity, higher = more binding, comparable within an allelic series)","10.2 upbm affinity estimate (log intensity, higher = more binding, comparable within an allelic series)","12.3 upbm affinity estimate (log intensity, higher = more binding, comparable within an allelic series)","8.67 upbm affinity estimate (log intensity, higher = more binding, comparable within an allelic series)","12 upbm affinity estimate (log intensity, higher = more binding, comparable within an allelic series)","12.3 upbm affinity estimate (log intensity, higher = more binding, comparable within an allelic series)","13 upbm affinity estimate (log intensity, higher = more binding, comparable within an allelic series)","12.1 upbm affinity estimate (log intensity, higher = more binding, comparable within an allelic series)","12.1 upbm affinity estimate (log intensity, higher = more binding, comparable within an allelic series)","11.5 upbm affinity estimate (log intensity, higher = more binding, comparable within an allelic series)","11.2 upbm affinity estimate (log intensity, higher = more binding, comparable within an allelic series)","8.2 upbm affinity estimate (log intensity, higher = more binding, comparable within an allelic series)","8.93 upbm affinity estimate (log intensity, higher = more binding, comparable within an allelic series)","13 upbm affinity estimate (log intensity, higher = more binding, comparable within an allelic series)","8.84 upbm affinity estimate (log intensity, higher = more binding, comparable within an allelic series)","13.6 upbm affinity estimate (log intensity, higher = more binding, comparable within an allelic series)","12.5 upbm affinity estimate (log intensity, higher = more binding, comparable within an allelic series)",,
CTTAATTA,"12.1 upbm affinity estimate (log intensity, higher = more binding, comparable within an allelic series)","12 upbm affinity estimate (log intensity, higher = more binding, comparable within an allelic series)","10.3 upbm affinity estimate (log intensity, higher = more binding, comparable within an allelic series)","12.3 upbm affinity estimate (log intensity, higher = more binding, comparable within an allelic series)","8.7 upbm affinity estimate (log intensity, higher = more binding, comparable within an allelic series)","11.9 upbm affinity estimate (log intensity, higher = more binding, comparable within an allelic series)","12.2 upbm affinity estimate (log intensity, higher = more binding, comparable within an allelic series)","12.9 upbm affinity estimate (log intensity, higher = more binding, comparable within an allelic series)","12.1 upbm affinity estimate (log intensity, higher = more binding, comparable within an allelic series)","12.1 upbm affinity estimate (log intensity, higher = more binding, comparable within an allelic series)","11.4 upbm affinity estimate (log intensity, higher = more binding, comparable within an allelic series)","11.1 upbm affinity estimate (log intensity, higher = more binding, comparable within an allelic series)","8.21 upbm affinity estimate (log intensity, higher = more binding, comparable within an allelic series)","8.96 upbm affinity estimate (log intensity, higher = more binding, comparable within an allelic series)","12.9 upbm affinity estimate (log intensity, higher = more binding, comparable within an allelic series)","8.85 upbm affinity estimate (log intensity, higher = more binding, comparable within an allelic series)","13.6 upbm affinity estimate (log intensity, higher = more binding, comparable within an allelic series)","12.5 upbm affinity estimate (log intensity, higher = more binding, comparable within an allelic series)",,
AATAGTCT,,,,,,,,,,,,,,,,,,,"10.6 upbm affinity estimate (log intensity, higher = more binding, comparable within an allelic series)","10.7 upbm affinity estimate (log intensity, higher = more binding, comparable within an allelic series)"
CCCGTAGC,,,,,,,,,,,,,,,,,,,"8.54 upbm affinity estimate (log intensity, higher = more binding, comparable within an allelic series)","8.55 upbm affinity estimate (log intensity, higher = more binding, comparable within an allelic series)"
GTAATTAA,"12.5 upbm affinity estimate (log intensity, higher = more binding, comparable within an allelic series)","11.8 upbm affinity estimate (log intensity, higher = more binding, comparable within an allelic series)","10.3 upbm affinity estimate (log intensity, higher = more binding, comparable within an allelic series)","12.2 upbm affinity estimate (log intensity, higher = more binding, comparable within an allelic series)","8.59 upbm affinity estimate (log intensity, higher = more binding, comparable within an allelic series)","11.8 upbm affinity estimate (log intensity, higher = more binding, comparable within an allelic series)","12.9 upbm affinity estimate (log intensity, higher = more binding, comparable within an allelic series)","12.9 upbm affinity estimate (log intensity, higher = more binding, comparable within an allelic series)","11.9 upbm affinity estimate (log intensity, higher = more binding, comparable within an allelic series)","11.8 upbm affinity estimate (log intensity, higher = more binding, comparable within an allelic series)","11.2 upbm affinity estimate (log intensity, higher = more binding, comparable within an allelic series)","10.8 upbm affinity estimate (log intensity, higher = more binding, comparable within an allelic series)","7.99 upbm affinity estimate (log intensity, higher = more binding, comparable within an allelic series)","9.01 upbm affinity estimate (log intensity, higher = more binding, comparable within an allelic series)","12.9 upbm affinity estimate (log intensity, higher = more binding, comparable within an allelic series)","8.7 upbm affinity estimate (log intensity, higher = more binding, comparable within an allelic series)","13.6 upbm affinity estimate (log intensity, higher = more binding, comparable within an allelic series)","12.9 upbm affinity estimate (log intensity, higher = more binding, comparable within an allelic series)",,
CCGAGCCA,,,,,,,,,,,,,,,,,,,"9.01 upbm affinity estimate (log intensity, higher = more binding, comparable within an allelic series)","9.05 upbm affinity estimate (log intensity, higher = more binding, comparable within an allelic series)"
GTAATTAC,"12.5 upbm affinity estimate (log intensity, higher = more binding, comparable within an allelic series)","11.5 upbm affinity estimate (log intensity, higher = more binding, comparable within an allelic series)","10.4 upbm affinity estimate (log intensity, higher = more binding, comparable within an allelic series)","12.1 upbm affinity estimate (log intensity, higher = more binding, comparable within an allelic series)","8.56 upbm affinity estimate (log intensity, higher = more binding, comparable within an allelic series)","11.7 upbm affinity estimate (log intensity, higher = more binding, comparable within an allelic series)","12.6 upbm affinity estimate (log intensity, higher = more binding, comparable within an allelic series)","12.7 upbm affinity estimate (log intensity, higher = more binding, comparable within an allelic series)","11.8 upbm affinity estimate (log intensity, higher = more binding, comparable within an allelic series)","11.6 upbm affinity estimate (log intensity, higher = more binding, comparable within an allelic series)","10.7 upbm affinity estimate (log intensity, higher = more binding, comparable within an allelic series)","10.2 upbm affinity estimate (log intensity, higher = more binding, comparable within an allelic series)","8.06 upbm affinity estimate (log intensity, higher = more binding, comparable within an allelic series)","9.01 upbm affinity estimate (log intensity, higher = more binding, comparable within an allelic series)","12.5 upbm affinity estimate (log intensity, higher = more binding, comparable within an allelic series)","8.69 upbm affinity estimate (log intensity, higher = more binding, comparable within an allelic series)","13.5 upbm affinity estimate (log intensity, higher = more binding, comparable within an allelic series)","12.8 upbm affinity estimate (log intensity, higher = more binding, comparable within an allelic series)",,
GATAATTA,"12.2 upbm affinity estimate (log intensity, higher = more binding, comparable within an allelic series)","12 upbm affinity estimate (log intensity, higher = more binding, comparable within an allelic series)","10.2 upbm affinity estimate (log intensity, higher = more binding, comparable within an allelic series)","12.3 upbm affinity estimate (log intensity, higher = more binding, comparable within an allelic series)","8.59 upbm affinity estimate (log intensity, higher = more binding, comparable within an allelic series)","11.8 upbm affinity estimate (log intensity, higher = more binding, comparable within an allelic series)","12.2 upbm affinity estimate (log intensity, higher = more binding, comparable within an allelic series)","12.9 upbm affinity estimate (log intensity, higher = more binding, comparable within an allelic series)","12 upbm affinity estimate (log intensity, higher = more binding, comparable within an allelic series)","12 upbm affinity estimate (log intensity, higher = more binding, comparable within an allelic series)","11.2 upbm affinity estimate (log intensity, higher = more binding, comparable within an allelic series)","10.8 upbm affinity estimate (log intensity, higher = more binding, comparable within an allelic series)","7.94 upbm affinity estimate (log intensity, higher = more binding, comparable within an allelic series)","9.01 upbm affinity estimate (log intensity, higher = more binding, comparable within an allelic series)","12.8 upbm affinity estimate (log intensity, higher = more binding, comparable within an allelic series)","8.72 upbm affinity estimate (log intensity, higher = more binding, comparable within an allelic series)","13.7 upbm affinity estimate (log intensity, higher = more binding, comparable within an allelic series)","12.5 upbm affinity estimate (log intensity, higher = more binding, comparable within an allelic series)",,
TAATTAAA,"11.9 upbm affinity estimate (log intensity, higher = more binding, comparable within an allelic series)","11.9 upbm affinity estimate (log intensity, higher = more binding, comparable within an allelic series)","10.1 upbm affinity estimate (log intensity, higher = more binding, comparable within an allelic series)","11.9 upbm affinity estimate (log intensity, higher = more binding, comparable within an allelic series)","8.59 upbm affinity estimate (log intensity, higher = more binding, comparable within an allelic series)","11.6 upbm affinity estimate (log intensity, higher = more binding, comparable within an allelic series)","12.7 upbm affinity estimate (log intensity, higher = more binding, comparable within an allelic series)","12.8 upbm affinity estimate (log intensity, higher = more binding, comparable within an allelic series)","11.9 upbm affinity estimate (log intensity, higher = more binding, comparable within an allelic series)","11.9 upbm affinity estimate (log intensity, higher = more binding, comparable within an allelic series)","11.3 upbm affinity estimate (log intensity, higher = more binding, comparable within an allelic series)","11.1 upbm affinity estimate (log intensity, higher = more binding, comparable within an allelic series)","8.07 upbm affinity estimate (log intensity, higher = more binding, comparable within an allelic series)","8.8 upbm affinity estimate (log intensity, higher = more binding, comparable within an allelic series)","12.6 upbm affinity estimate (log intensity, higher = more binding, comparable within an allelic series)","8.72 upbm affinity estimate (log intensity, higher = more binding, comparable within an allelic series)","13.6 upbm affinity estimate (log intensity, higher = more binding, comparable within an allelic series)","12.3 upbm affinity estimate (log intensity, higher = more binding, comparable within an allelic series)",,
CACTAAAG,,,,,,,,,,,,,,,,,,,"10.9 upbm affinity estimate (log intensity, higher = more binding, comparable within an allelic series)","10.8 upbm affinity estimate (log intensity, higher = more binding, comparable within an allelic series)"
AGACCGCG,,,,,,,,,,,,,,,,,,,"8.9 upbm affinity estimate (log intensity, higher = more binding, comparable within an allelic series)","8.83 upbm affinity estimate (log intensity, higher = more binding, comparable within an allelic series)"
CTAATTAA,"11.9 upbm affinity estimate (log intensity, higher = more binding, comparable within an allelic series)","12.1 upbm affinity estimate (log intensity, higher = more binding, comparable within an allelic series)","10.1 upbm affinity estimate (log intensity, higher = more binding, comparable within an allelic series)","12.3 upbm affinity estimate (log intensity, higher = more binding, comparable within an allelic series)","8.64 upbm affinity estimate (log intensity, higher = more binding, comparable within an allelic series)","11.9 upbm affinity estimate (log intensity, higher = more binding, comparable within an allelic series)","12.3 upbm affinity estimate (log intensity, higher = more binding, comparable within an allelic series)","12.9 upbm affinity estimate (log intensity, higher = more binding, comparable within an allelic series)","12.2 upbm affinity estimate (log intensity, higher = more binding, comparable within an allelic series)","12.4 upbm affinity estimate (log intensity, higher = more binding, comparable within an allelic series)","11.6 upbm affinity estimate (log intensity, higher = more binding, comparable within an allelic series)","11.4 upbm affinity estimate (log intensity, higher = more binding, comparable within an allelic series)","8.3 upbm affinity estimate (log intensity, higher = more binding, comparable within an allelic series)","8.82 upbm affinity estimate (log intensity, higher = more binding, comparable within an allelic series)","12.9 upbm affinity estimate (log intensity, higher = more binding, comparable within an allelic series)","8.84 upbm affinity estimate (log intensity, higher = more binding, comparable within an allelic series)","13.7 upbm affinity estimate (log intensity, higher = more binding, comparable within an allelic series)","12.2 upbm affinity estimate (log intensity, higher = more binding, comparable within an allelic series)",,
AACGTGGG,,,,,,,,,,,,,,,,,,,"8.65 upbm affinity estimate (log intensity, higher = more binding, comparable within an allelic series)","8.69 upbm affinity estimate (log intensity, higher = more binding, comparable within an allelic series)"
